Experimental data published in the supplement of paper PMC10849652.
Targets with a hit are over-represented here; the source holds about 7,900 in all. About 0.6% of all pairs of compound and target were hits. A number with no mark means an inactive call.

Legend:
Test in all cases: log2 fold change, soluble protein after heating vs DMSO (PISA); higher = thermal stabilisation; K562 cells, 10 uM, 30 min; active = over 0.2 and 3.5 SD of the protein, either way, in both replicates (recomputed)
[1] = target: YAE1 (UniProt Q9NRH1)
Sequence of YAE1 (Q9NRH1 whole entry, looked up): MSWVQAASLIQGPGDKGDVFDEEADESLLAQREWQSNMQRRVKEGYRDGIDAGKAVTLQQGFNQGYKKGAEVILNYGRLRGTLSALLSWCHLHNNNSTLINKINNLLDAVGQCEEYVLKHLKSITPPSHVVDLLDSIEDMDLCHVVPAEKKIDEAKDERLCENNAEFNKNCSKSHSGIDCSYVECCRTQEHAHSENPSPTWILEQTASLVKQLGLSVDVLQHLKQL
How it was run: (§1)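 K562 cells at 2×10^6 cells/mL were treated with 10 μM compound for 30 min. Aliquots were heated for 3 min across 48°C-58°C, pooled, and extracted in PBS with 0.5% NP-40 at 4°C; soluble protein was the supernatant after 21,000xg for 90 min. Soluble protein was quantified by TMTpro 16plex LC-MS/MS with channel sums equalised, and reported as log2 fold change in thermal stability against DMSO controls, with values from duplicates.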

[2] = target: YBX1 (UniProt P67809)
Sequence of YBX1 (UniProt P67809) (P67809 whole entry, looked up): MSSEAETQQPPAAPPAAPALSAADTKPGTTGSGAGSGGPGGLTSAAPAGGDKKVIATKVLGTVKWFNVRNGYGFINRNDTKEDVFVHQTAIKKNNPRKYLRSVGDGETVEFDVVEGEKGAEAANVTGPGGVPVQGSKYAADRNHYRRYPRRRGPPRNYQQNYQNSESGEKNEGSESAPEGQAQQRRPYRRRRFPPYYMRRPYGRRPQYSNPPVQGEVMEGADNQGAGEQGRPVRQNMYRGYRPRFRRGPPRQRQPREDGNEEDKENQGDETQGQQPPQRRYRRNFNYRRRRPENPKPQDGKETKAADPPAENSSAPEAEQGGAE
How it was run: as §1

[3] = target: YES1 (UniProt P07947)
How it was run: as §1

[4] = target: YIPF4 (UniProt Q9BSR8)
Sequence of YIPF4 (Q9BSR8 whole entry, looked up): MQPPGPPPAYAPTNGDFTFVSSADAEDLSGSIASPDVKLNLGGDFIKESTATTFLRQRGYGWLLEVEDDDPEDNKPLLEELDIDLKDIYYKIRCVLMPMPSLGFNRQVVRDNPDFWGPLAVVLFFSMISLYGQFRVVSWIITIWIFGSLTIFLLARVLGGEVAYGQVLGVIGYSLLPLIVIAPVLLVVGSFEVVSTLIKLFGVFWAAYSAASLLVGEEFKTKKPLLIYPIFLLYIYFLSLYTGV
How it was run: as §1

[5] = target: YIPF5 isoform 3 (UniProt Q969M3)
Sequence of YIPF5 isoform 3 (Q969M3 whole entry, looked up, canonical isoform): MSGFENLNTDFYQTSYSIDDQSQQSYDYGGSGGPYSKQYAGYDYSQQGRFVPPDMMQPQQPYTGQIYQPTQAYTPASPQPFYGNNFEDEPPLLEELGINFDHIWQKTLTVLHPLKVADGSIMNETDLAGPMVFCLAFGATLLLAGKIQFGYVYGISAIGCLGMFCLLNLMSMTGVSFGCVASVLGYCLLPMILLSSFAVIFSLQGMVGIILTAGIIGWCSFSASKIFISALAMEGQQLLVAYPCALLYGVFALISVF
How it was run: as §1

[6] = target: YIPF6 (UniProt Q96EC8)
Sequence of YIPF6 (Q96EC8 whole entry, looked up): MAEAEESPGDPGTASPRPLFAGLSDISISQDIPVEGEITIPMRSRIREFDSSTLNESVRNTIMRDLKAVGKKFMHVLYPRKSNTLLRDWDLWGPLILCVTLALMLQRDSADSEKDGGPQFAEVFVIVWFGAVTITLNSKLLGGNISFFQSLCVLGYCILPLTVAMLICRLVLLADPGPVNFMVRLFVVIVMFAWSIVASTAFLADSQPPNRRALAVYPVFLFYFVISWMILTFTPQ
How it was run: as §1

[7] = target: YLPM1 (UniProt P49750)
How it was run: as §1

[8] = target: YOD1 (UniProt Q5VVQ6)
How it was run: as §1

[9] = target: YPEL5 (UniProt P62699)
How it was run: as §1

[10] = target: YWHAB (UniProt P31946)
Sequence of YWHAB (P31946 whole entry, looked up): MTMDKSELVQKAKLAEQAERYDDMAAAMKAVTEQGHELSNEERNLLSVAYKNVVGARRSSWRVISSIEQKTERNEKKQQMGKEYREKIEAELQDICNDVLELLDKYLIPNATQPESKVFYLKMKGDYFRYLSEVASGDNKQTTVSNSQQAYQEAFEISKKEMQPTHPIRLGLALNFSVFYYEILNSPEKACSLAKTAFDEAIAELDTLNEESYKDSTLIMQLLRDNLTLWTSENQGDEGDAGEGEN
How it was run: as §1

[11] = target: YWHAQ (UniProt P27348)
Sequence of YWHAQ (P27348 whole entry, looked up): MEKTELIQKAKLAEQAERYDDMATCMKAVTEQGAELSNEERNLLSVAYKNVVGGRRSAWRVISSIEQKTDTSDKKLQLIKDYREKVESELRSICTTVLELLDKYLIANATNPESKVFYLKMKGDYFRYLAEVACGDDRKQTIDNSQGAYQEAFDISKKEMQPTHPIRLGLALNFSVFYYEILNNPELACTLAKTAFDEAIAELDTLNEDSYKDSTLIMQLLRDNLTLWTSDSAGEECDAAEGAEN
How it was run: as §1

[12] = target: YWHAZ (UniProt E7ESK7)
How it was run: as §1

[13] = target: YWHAZ (UniProt P63104)
Sequence of YWHAZ (UniProt P63104) (P63104 whole entry, looked up): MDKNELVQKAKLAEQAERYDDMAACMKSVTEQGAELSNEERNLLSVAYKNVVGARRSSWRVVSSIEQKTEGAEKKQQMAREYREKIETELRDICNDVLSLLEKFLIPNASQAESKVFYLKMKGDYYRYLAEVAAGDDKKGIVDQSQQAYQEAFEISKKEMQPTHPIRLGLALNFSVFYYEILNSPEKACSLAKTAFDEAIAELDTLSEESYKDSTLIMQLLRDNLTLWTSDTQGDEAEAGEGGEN
How it was run: as §1

[14] = target: YY1 (UniProt P25490)
Sequence of YY1 (P25490 whole entry, looked up): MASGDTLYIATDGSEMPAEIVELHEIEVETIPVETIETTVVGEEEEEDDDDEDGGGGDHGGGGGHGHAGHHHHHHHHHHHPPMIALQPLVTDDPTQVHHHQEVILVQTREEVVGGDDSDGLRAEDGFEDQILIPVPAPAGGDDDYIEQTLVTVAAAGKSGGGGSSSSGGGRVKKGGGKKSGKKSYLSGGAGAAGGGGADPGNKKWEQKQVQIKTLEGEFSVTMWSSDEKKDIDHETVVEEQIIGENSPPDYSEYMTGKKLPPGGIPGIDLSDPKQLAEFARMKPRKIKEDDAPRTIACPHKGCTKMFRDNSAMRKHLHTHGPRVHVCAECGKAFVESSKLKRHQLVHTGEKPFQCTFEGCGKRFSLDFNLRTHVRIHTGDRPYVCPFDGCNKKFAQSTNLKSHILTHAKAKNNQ
How it was run: as §1

[15] = target: ZADH2 (UniProt Q8N4Q0)
Sequence of ZADH2 (Q8N4Q0 whole entry, looked up): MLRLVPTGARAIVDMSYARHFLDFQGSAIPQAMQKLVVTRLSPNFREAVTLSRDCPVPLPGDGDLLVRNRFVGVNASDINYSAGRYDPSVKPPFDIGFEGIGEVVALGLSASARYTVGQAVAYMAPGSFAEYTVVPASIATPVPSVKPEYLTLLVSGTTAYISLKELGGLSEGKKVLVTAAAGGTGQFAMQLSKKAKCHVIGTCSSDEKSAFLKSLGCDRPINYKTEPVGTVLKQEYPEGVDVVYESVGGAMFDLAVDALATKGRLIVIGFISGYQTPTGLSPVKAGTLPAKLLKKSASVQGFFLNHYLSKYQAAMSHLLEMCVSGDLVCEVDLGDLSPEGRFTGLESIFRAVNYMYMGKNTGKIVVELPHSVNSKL
How it was run: as §1

[16] = target: ZBTB17 isoform 2 (UniProt Q13105)
How it was run: as §1

[17] = target: ZBTB21 (UniProt Q9ULJ3)
Sequence of ZBTB21 (Q9ULJ3 whole entry, looked up): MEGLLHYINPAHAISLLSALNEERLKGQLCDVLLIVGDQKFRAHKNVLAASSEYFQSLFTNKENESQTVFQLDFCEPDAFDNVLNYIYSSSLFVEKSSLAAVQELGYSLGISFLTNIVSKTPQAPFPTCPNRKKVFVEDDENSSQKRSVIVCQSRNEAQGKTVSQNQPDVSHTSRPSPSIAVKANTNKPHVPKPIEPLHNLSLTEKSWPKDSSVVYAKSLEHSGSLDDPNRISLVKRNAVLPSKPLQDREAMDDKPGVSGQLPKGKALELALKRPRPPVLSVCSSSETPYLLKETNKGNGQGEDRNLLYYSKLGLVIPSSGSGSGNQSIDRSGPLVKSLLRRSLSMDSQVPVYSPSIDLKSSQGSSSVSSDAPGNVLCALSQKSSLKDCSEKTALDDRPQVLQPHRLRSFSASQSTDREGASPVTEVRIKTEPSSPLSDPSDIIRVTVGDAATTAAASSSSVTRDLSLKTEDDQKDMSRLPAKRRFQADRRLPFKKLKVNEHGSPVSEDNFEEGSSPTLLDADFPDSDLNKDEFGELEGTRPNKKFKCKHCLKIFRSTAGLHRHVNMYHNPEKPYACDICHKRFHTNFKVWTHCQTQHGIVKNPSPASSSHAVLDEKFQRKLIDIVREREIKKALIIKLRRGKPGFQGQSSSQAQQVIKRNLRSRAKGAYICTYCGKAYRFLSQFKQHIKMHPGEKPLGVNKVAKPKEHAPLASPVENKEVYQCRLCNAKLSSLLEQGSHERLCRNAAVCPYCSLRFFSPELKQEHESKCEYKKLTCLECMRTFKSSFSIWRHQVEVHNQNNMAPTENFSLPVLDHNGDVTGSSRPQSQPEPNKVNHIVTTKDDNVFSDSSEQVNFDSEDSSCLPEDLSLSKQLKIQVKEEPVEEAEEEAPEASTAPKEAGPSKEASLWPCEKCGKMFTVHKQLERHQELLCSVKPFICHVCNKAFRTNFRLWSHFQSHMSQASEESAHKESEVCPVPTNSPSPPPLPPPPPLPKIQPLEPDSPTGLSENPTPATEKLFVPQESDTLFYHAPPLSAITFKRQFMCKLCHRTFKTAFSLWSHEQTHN
How it was run: as §1

[18] = target: ZBTB43 (UniProt O43298)
How it was run: as §1

[19] = target: ZC3H18 (UniProt Q86VM9)
Sequence of ZC3H18 (Q86VM9 whole entry, looked up): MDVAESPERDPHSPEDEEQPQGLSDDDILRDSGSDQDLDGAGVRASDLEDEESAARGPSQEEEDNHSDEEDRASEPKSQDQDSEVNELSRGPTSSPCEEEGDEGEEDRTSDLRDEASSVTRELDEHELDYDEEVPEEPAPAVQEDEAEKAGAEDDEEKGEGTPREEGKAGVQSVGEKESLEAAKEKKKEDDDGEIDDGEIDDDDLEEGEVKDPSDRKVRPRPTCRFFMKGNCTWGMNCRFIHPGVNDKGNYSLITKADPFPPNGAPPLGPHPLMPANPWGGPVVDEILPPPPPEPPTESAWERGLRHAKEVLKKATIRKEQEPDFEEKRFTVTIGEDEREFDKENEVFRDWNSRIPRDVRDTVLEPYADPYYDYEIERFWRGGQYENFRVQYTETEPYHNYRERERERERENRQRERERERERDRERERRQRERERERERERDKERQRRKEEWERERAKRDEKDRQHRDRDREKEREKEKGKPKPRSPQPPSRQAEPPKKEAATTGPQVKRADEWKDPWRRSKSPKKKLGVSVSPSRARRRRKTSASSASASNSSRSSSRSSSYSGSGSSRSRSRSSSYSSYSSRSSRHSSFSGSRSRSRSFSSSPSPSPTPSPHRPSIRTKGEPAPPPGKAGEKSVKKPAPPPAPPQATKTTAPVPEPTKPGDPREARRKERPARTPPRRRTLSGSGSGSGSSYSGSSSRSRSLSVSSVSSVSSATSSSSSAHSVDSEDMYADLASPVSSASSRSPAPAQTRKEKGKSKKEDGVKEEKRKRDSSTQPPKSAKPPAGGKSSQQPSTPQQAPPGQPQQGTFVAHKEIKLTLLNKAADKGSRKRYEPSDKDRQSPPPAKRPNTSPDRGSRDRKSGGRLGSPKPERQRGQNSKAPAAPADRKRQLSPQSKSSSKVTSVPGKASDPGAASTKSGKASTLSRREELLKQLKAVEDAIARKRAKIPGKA
How it was run: as §1

[20] = target: YBX1 (UniProt C9J5V9)
How it was run: as §1

Row | SMILES | log2 fold change [1] | log2 fold change [2] | log2 fold change [3] | log2 fold change [4] | log2 fold change [5] | log2 fold change [6] | log2 fold change [7] | log2 fold change [8] | log2 fold change [9] | log2 fold change [10] | log2 fold change [11] | log2 fold change [12] | log2 fold change [13] | log2 fold change [14] | log2 fold change [15] | log2 fold change [16] | log2 fold change [17] | log2 fold change [18] | log2 fold change [19] | log2 fold change [20]
1 | Cc1ccc(NC(=O)c2ccc(CN3CC[C@H](N(C)C)C3)c(C(F)(F)F)c2)cc1Nc1nccc(-c2cncnc2)n1 [bafetinib] | 0.013 | 0.146 | 0.049 | -0.045 | -0.028 | -0.169 | 0.083 | -0.07 | 0.064 | -0.008 | -0.035 | -0.131 | -0.022 | -0.044 | -0.08 | 0.07 | 0.194 | -0.006 | 0.033 | 
2 | CC(C)(O)CC(=O)NCCn1ccc2ncnc(Nc3ccc(Oc4cccc(C(F)(F)F)c4)c(Cl)c3)c21 | 0.072 | 0.162 | -0.054 | -0.012 | -0.094 | 0.019 | -0.002 | -0.113 | 0.041 | -0.013 | -0.084 | 0.021 | 0.027 | -0.026 | -0.323 (active) |  | 0.101 | 0.175 | 0.034 | 
3 | FC(F)(F)c1ccc(/C=C/c2nc(COc3ccc(CCCCn4ccnn4)cc3)co2)cc1 [mubritinib] | -0.062 | -0.031 | -0.067 | 0.024 | 0.012 | 0.036 | -0.038 | 0.108 | -0.202 | 0.045 | 0.049 | 0.11 | 0.015 | -0.055 | -0.294 (active) | -0.131 | 0.003 |  | -0.042 | 
4 | O=C1c2ccccc2-c2n[nH]c3cccc1c23 | -0.048 | -0.051 | -0.153 | 0.033 | -0.153 | -0.018 | 0.02 | 0.012 | -0.158 | 0.001 | 0.089 | 0.008 | 0.045 | -0.07 | 0.03 |  | 0.006 | -0.161 | -0.211 | -0.143
5 | CCN(CCCOc1ccc2c(Nc3cc(CC(=O)Nc4cccc(F)c4)[nH]n3)ncnc2c1)CCOP(=O)(O)O [barasertib] | 0.097 | -0.127 | -0.006 | 0.026 | -0.08 | -0.041 | 0.03 | 0.051 | 0.121 | 0.003 | 0.006 | 0.114 | -0.002 | -0.01 | 0.049 | -0.048 | -0.043 | -0.105 | -0.05 | 
6 | CC(C)N(C[C@H]1O[C@@H](n2cnc3c(N)ncnc32)[C@H](O)[C@@H]1O)[C@H]1C[C@@H](CCc2nc3cc(C(C)(C)C)ccc3[nH]2)C1 [pinometostat] | 0.011 | 0.053 | 0.035 | -0.031 | 0.016 | 0.023 | 0.003 | -0.021 | 0.068 | -0.031 | -0.067 | -0.035 | -0.026 | 0.02 | 0 |  | 0.209 | -0.05 | 0.053 | -0.093
7 | Cc1ccc(-n2nc(C(C)(C)C)cc2NC(=O)Nc2ccc(OCCN3CCOCC3)c3ccccc23)cc1 [doramapimod] | -0.033 | 0.047 | 0.006 | 0.005 | 0.041 | -0.036 | 0 | 0 | 0.039 | 0.022 | -0.12 | 0 | 0.013 | -0.037 | -0.013 |  | 0.069 | -0.029 | 0.052 | 0.082
8 | Oc1cc(-c2nc(-c3ccccc3)[nH]c2-c2ccncc2)ccc1Cl | -0.015 | -0.053 | -0.112 | -0.054 | -0.05 | -0.041 | -0.024 | -0.02 | 0.213 | -0.02 | 0.284 | -0.068 | 0.096 | -0.053 | 0.121 |  | -0.067 | -0.064 | 0.015 | 
9 | Cc1ccc(NC(=O)c2cccc(N(C)C)c2)cc1NC(=O)c1ccc(O)cc1 | 0.009 | 0.011 | 0.037 | 0.025 | -0.138 | 0.024 | -0.023 | -0.028 | 0.081 | -0.008 | -0.023 | 0.082 | 0.011 | -0.012 | -0.047 |  | 0.101 | 0.141 | -0.02 | 
10 | COc1cc(Nc2ncc3c(n2)-c2ccc(Cl)cc2C(c2c(F)cccc2OC)=NC3)ccc1C(=O)O [alisertib] | -0.065 | -0.066 | -0.211 | -0.134 | -0.009 | 0.419 | 0.017 | 0.19 | 0.086 | 0.012 | -0.001 | -0.041 | -0.028 | -0.062 | 0.021 | 0.136 | -0.154 |  | -0.085 | 
11 | C=CC(=O)N1CCC[C@@H](n2nc(-c3ccc(Oc4ccccc4)cc3)c3c(N)ncnc32)C1 [ibrutinib] | -0.008 | 0.103 | 0.188 | 0.009 | -0.005 | -0.001 | -0.117 | -0.016 | 0.054 | -0.013 | 0.002 | -0.167 | 0.019 | -0.032 | 0.125 | -0.05 | -0.174 | 0.064 | 0.002 | 
12 | NC1(c2ccc(-c3nc4ccn5c(=O)[nH]nc5c4cc3-c3ccccc3)cc2)CCC1 | 0.086 | 0.306 | -0.012 | -0.01 | 0.017 | -0.024 | -0.046 | -0.138 | -0.026 | -0.056 | 0.007 | -0.206 | 0.066 | 0.011 | 0.106 | -0.143 | 0.047 |  | 0.032 | 
13 | COc1cccc2cc(-c3nc([C@H]4CC[C@H](C(=O)O)CC4)n4ncnc(N)c34)[nH]c12 | 0.016 | -0.091 | -0.256 | 0.06 | 0.017 | 0.02 | 0.053 | 0.011 | -0.142 | 0.014 | -0.098 | 0.187 | -0.052 | 0.009 | -0.059 | -0.006 | 0.129 |  | 0.014 | 
14 | CC(=O)c1cnc2ccc(-c3cc(Cl)c(O)c(Cl)c3)nc2c1N[C@H]1CC[C@H](CN(C)C)CC1 | 0.078 | 0.155 | -0.819 (active) | -0.197 | 0.023 | 0.008 | -0.093 | -0.04 | -0.173 | -0.019 | 0.118 | -0.081 | 0.06 | -0.084 | -0.131 |  | -0.42 (active) | 0.008 | -0.155 | -0.085
15 | O=C(Nc1nc2ccccc2n1CCN1CCOCC1)c1cccc([N+](=O)[O-])c1 [IRAK-1-4 Inhibitor I] | 0.103 | -0.117 | -0.152 | 0.093 | -0.035 | 0.029 | -0.06 | 0.019 | -0.093 | 0.127 | 0.084 | 0.005 | 0.105 | -0.026 | 0.036 |  | 0.006 | -0.043 | -0.036 | 0.049
